Results on 40 compounds are retold here after the supplement of paper PMC9023506.

Where a name gives a salt, the structure may show the parent alone.

This experiment has as its system Danio rerio larvae (5 dpf). Description: optomotor response to green moving lines, difference vs DMSO (percentage points (treated minus DMSO)); higher = more of the behaviour than the DMSO vehicle control. The settings on record: 10 µM; exposure time: 3 h pre-incubation + 3 h imaging. How it is done:
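5-dpf wild-type zebrafish larvae were imaged in 96-well plates. They were treated with 190 Tocris FDA-approved drugs at 10 µM (1 µl/ml DMSO) for 3 h before and 3 h during imaging at 28.5 °C, 48 larvae per drug. Automated image analysis gave % time moving and optomotor responses. Values are drug group mean minus DMSO vehicle mean (n=844), in percentage points, for 10 behaviours.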
In the case of `Clc1ccc2nsnc2c1NC1=NCCN1` [Tizanidine hydrochloride], the “optomotor response to green moving lines” value is -0.817. Take `Clc1ccc(COC(Cn2ccnc2)c2ccc(Cl)cc2Cl)c(Cl)c1` (stereo not given) [Miconazole nitrate]: the “optomotor response to green moving lines” value is -5.21. For `COc1cc2ncnc(Nc3ccc(F)c(Cl)c3)c2cc1OCCCN1CCOCC1` [Iressa], the “optomotor response to green moving lines” value was -10.8. For the compound `CC(C)c1nc(CN(C)C(=O)N[C@H](C(=O)N[C@@H](Cc2ccccc2)C[C@H](O)[C@H](Cc2ccccc2)NC(=O)OCc2cncs2)C(C)C)cs1` [Ritonavir], the “optomotor response to green moving lines” value is -6.36.

Regarding `CC(=O)O[C@H]1C(=O)[C@@]2(C)[C@H]([C@H](OC(=O)c3ccccc3)[C@]3(O)C[C@H](OC(=O)[C@H](O)[C@@H](NC(=O)c4ccccc4)c4ccccc4)C(C)=C1C3(C)C)[C@]1(OC(C)=O)CO[C@@H]1C[C@@H]2O` [Taxol], the “optomotor response to green moving lines” value was -4.62.

On to `CCCCCCCN(CC)CCCC(O)c1ccc(NS(C)(=O)=O)cc1` (stereo not given) [Ibutilide hemifumarate], for which the “optomotor response to green moving lines” value amounted to 4.88. `CS(=O)(=O)CCNCc1ccc(-c2ccc3ncnc(Nc4ccc(OCc5cccc(F)c5)c(Cl)c4)c3c2)o1` [Lapatinib]: the “optomotor response to green moving lines” value came to 0.954.

As for `C[C@H](Cc1cc2c(c(C(N)=O)c1)N(CCCO)CC2)NCCOc1ccccc1OCC(F)(F)F` [Silodosin], the “optomotor response to green moving lines” value was 1.5.

Turning to `CN(C)CCC[C@@]1(c2ccc(F)cc2)OCc2cc(C#N)ccc21` [Escitalopram oxalate], the “optomotor response to green moving lines” value amounted to 1.9. In the case of `Nc1ccn([C@@H]2O[C@H](CO)[C@@H](O)C2(F)F)c(=O)n1` [Gemcitabine hydrochloride], the “optomotor response to green moving lines” value stood at 0.29. Under `Clc1ccccc1C(c1ccccc1)(c1ccccc1)n1ccnc1` [Clotrimazole] stands -19.6.

As for `COc1cc(N)c(Cl)cc1C(=O)NC1CCN(CCCOc2ccc(F)cc2)CC1OC` (stereo not given) [Cisapride], the “optomotor response to green moving lines” value is 5.81.

Consider `COc1ccc(C[C@@H](C)NC[C@H](O)c2ccc(O)c(NC=O)c2)cc1` [Arformoterol tartrate], for which the “optomotor response to green moving lines” value is 0.317. As to `COc1cc2nccc(Oc3ccc(NC(=O)C4(C(=O)Nc5ccc(F)cc5)CC4)cc3)c2cc1OC`, the “optomotor response to green moving lines” value is 9.65. `CN1CCC[C@@H]1CCO[C@](C)(c1ccccc1)c1ccc(Cl)cc1` [Clemastine fumarate]: the “optomotor response to green moving lines” value is 4.02. On to `Cc1ccc(-c2cc(C(F)(F)F)nn2-c2ccc(S(N)(=O)=O)cc2)cc1` [Celecoxib], for which the “optomotor response to green moving lines” value stood at 0.469. As for `COc1cccc2c1C(=O)c1c(O)c3c(c(O)c1C2=O)C[C@@](O)(C(=O)CO)C[C@@H]3O[C@H]1C[C@H](N)[C@H](O)[C@H](C)O1` [Doxorubicin hydrochloride], the “optomotor response to green moving lines” value is -8.47. Consider `C#CCN[C@@H]1CCc2ccccc21` [Rasagiline mesylate], for which the “optomotor response to green moving lines” value was -10.1.

As to `Nc1nc(F)nc2c1ncn2[C@@H]1O[C@H](CO)[C@@H](O)[C@@H]1O` [Fludarabine], the “optomotor response to green moving lines” value worked out at 1.3.

`CCOC(=O)c1ncn2c1CN(C)C(=O)c1cc(F)ccc1-2` [Flumazenil]: the “optomotor response to green moving lines” value turned out to be 15.

Take `CCCCc1nc(Cl)c(CO)n1Cc1ccc(-c2ccccc2-c2nnn[nH]2)cc1` [Losartan potassium]: the “optomotor response to green moving lines” value is -0.568.

Take `CC(C)Nc1cccnc1N1CCN(C(=O)c2cc3cc(NS(C)(=O)=O)ccc3[nH]2)CC1` [Delavirdine mesylate]: the “optomotor response to green moving lines” value is -4.7.

As for `CCCc1nn(C)c2c(=O)[nH]c(-c3cc(S(=O)(=O)N4CCN(C)CC4)ccc3OCC)nc12` [Sildenafil citrate], the “optomotor response to green moving lines” value was -1.55. For `OCCOCCN1CCN(C2=Nc3ccccc3Sc3ccccc32)CC1` [Quetiapine hemifumarate], the “optomotor response to green moving lines” value came out at 10.3.

Turning to `CC(C)(C#N)c1cc(Cn2cncn2)cc(C(C)(C)C#N)c1` [Anastrozole], the “optomotor response to green moving lines” value was -2.71. The value for `C=CC(=O)N1CCC[C@@H](n2nc(-c3ccc(Oc4ccccc4)cc3)c3c(N)ncnc32)C1` [Ibrutinib] was -2.12.

With `CN(C)C(=N)NC(=N)N` [Metformin hydrochloride], the “optomotor response to green moving lines” value came to 7.37. For the compound `OCCN1C[C@H](O)[C@@H](O)[C@H](O)[C@H]1CO` [Miglitol], the “optomotor response to green moving lines” value turned out to be 2.58. Regarding `COc1c(C)c2c(c(O)c1C/C=C(\C)CCC(=O)OCCN1CCOCC1)C(=O)OC2` [Mycophenolate mofetil], the “optomotor response to green moving lines” value was found to be 4.99. As for `CN1CC[C@@H](NC(=O)Nc2ccc(C#N)cc2)C[C@@H]1c1nc2ccccc2[nH]1`, the “optomotor response to green moving lines” value was -5.63. For the compound `C/C(O)=C(\C#N)C(=O)Nc1ccc(C(F)(F)F)cc1` [Teriflunomide], the “optomotor response to green moving lines” value was -10.8. Under `NS(=O)(=O)c1cc2c(cc1Cl)NC(C1CC3C=CC1C3)NS2(=O)=O` (stereo not given) [Cyclothiazide] stands 0.907; under `Cc1cccc(C)c1OCC(C)N` (stereo not given) [Mexiletine hydrochloride], -1.17. Consider `CC(C)n1c(/C=C/C(O)CC(O)CC(=O)O)c(-c2ccc(F)cc2)c2ccccc21` (stereo not given) [Fluvastatin sodium], for which the “optomotor response to green moving lines” value was -3.1. `Cn1cnc([N+](=O)[O-])c1Sc1ncnc2[nH]cnc12` [Azathioprine]: the “optomotor response to green moving lines” value was -1.06. Under `Cc1ccccc1C(=O)Nc1ccc(C(=O)N2CCCC(O)c3cc(Cl)ccc32)c(C)c1` (stereo not given) [Tolvaptan] stands 10.3. As to `COc1cc2nc(N3CCN(C(=O)C4COc5ccccc5O4)CC3)nc(N)c2cc1OC` (stereo not given) [Doxazosin mesylate], the “optomotor response to green moving lines” value is -8.3.

For the compound `O=C(O)CCCc1ccccc1` [Sodium 4-Phenylbutyrate], the “optomotor response to green moving lines” value is -2.96. On to `CN(C)CC/C=C1/c2ccccc2COc2ccc(CC(=O)O)cc21` [Olopatadine hydrochloride], for which the “optomotor response to green moving lines” value was determined as 5.77. `C=C1[C@H](CO)[C@@H](O)C[C@@H]1n1cnc2c(=O)[nH]c(N)nc21` [Entecavir]: the “optomotor response to green moving lines” value came out at 0.498.
